Among the data in PubChem BioAssay (EPA / NIEHS) are AC50 and outcome values, retold here.

Inconclusive results are not listed. Active and inactive are the calls of the source. The calls were made as follows, unless noted: active = hit-call score of the fitted dose curve at least 0.9, where 1 is the maximum; inactive = score below 0.9.

Assay [1] has as its system Thyroperoxidase (TPO), gene 54314. The assay can be described thus: CCTE_Simmons_AUR_rTPO: CCTE's Amplex UltraRed Assay for Thyroperoxidase (TPO) Inhibition, Simmons Lab (AID 2283662; active = hit-call score of the fitted dose curve at least 0.9, where 1 is the maximum;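 also: potency for loss of signal meaning inhibition of peroxidase activity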). Summed up:
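Rat thyroid microsomes (5 ug protein) with 25 uM Amplex UltraRed and 300 uM H2O2 in 200 mM phosphate buffer, 30 min at 37C in dark; fluorescence 544/590 nm. Eight concentrations, 5 nM–87.5 uM final, 0.5% DMSO, triplicate biological replicates.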

Assay [2] is described as follows: CCTE_Simmons_CellTiterGLO_HEK293T: Viability Assessment in CCTE's Assays for Thyroperoxidase (TPO) Inhibition, Simmons Lab (AID 2283665; active = hit-call score of the fitted dose curve at least 0.9, where 1 is the maximum). Put shortly:
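HEK293T cells in DMEM with 1% FBS, dosed 24 h at 37C with 8 concentrations, 5 nM–87.5 uM final, 0.5% DMSO. ATP measured by CellTiter Glo luminescence; loss of signal vs DMSO, three biological replicates.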
In general terms: ATP-based viability assays read luminescence as a measure of living cells.

For assay [3], the target named is Luciferin 4-monooxygenase (Photinus pyralis) (UniProt P08659). The assay can be described thus: CCTE_Simmons_QuantiLum_inhib_2: CCTE's Firefly Luciferase Inhibition Assay, Simmons Lab (AID 2283767; active = hit-call score of the fitted dose curve at least 0.9, where 1 is the maximum). Put shortly:
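Cell-free recombinant firefly luciferase (5 ng/well) in 200mM potassium phosphate with 1 mg/ml BSA, 30 min at 37C with 8 concentrations from 5 nM to 87.5 uM [final], 0.5% DMSO. Luminescence read after D-luciferin (150uM)/dATP (147uM) reagent injection, pH 7.8; triplicates.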

The nature of assay [4]: CEETOX_H295R_MTT_cell_viability: Viability Assessment in the CeeTox HT-H295R MTT Assay (AID 2283718). Put shortly:
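MTT reduction (0.5 mg/ml, 4 h at 37 C; absorbance at 570 and 650 nm) gave viability as background-corrected percent change versus controls. H295R cells had 48 h forskolin (10 uM) prestimulation, then 48 h chemical exposure at 0.1% DMSO.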

The nature of assay [5]: CEETOX_H295R_11DCORT_noMTC: CeeTox H295R High-throughput Steroidogenesis Assay for 11-Deoxycortisol (11DCORT), maximum tolerated concentration (MTC) filtered results only (AID 2283911). Particulars: actives raise or lower the signal. Summed up:
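H295R cells were prestimulated 48 h with 10 uM forskolin, then exposed 48 h to chemical (0.1% DMSO final). 11-Deoxycortisol in the medium was measured by MTBE extraction and HPLC-MS/MS, with bidirectional fitting versus DMSO and no MTC filtering of concentrations.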

The nature of assay [6]: CEETOX_H295R_OHPREG_noMTC: CeeTox H295R High-throughput Steroidogenesis Assay for OH-Pregnenolone (OHPREG), maximum tolerated concentration (MTC) filtered results only (AID 2283912). Conditions: actives raise or lower the signal. Summed up:
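Steroidogenesis in H295R cells (OECD 456, modified): after 48 h forskolin priming and 48 h chemical treatment, secreted 17alpha-hydroxypregnenolone is measured by HPLC-MS/MS. Activity is fitted in both directions against DMSO; concentrations are not filtered by MTT-based MTC.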

Assay [7] is described as follows: CEETOX_H295R_OHPROG_noMTC: CeeTox H295R High-throughput Steroidogenesis Assay for OH-Progesterone (OHPROG), maximum tolerated concentration (MTC) filtered results only (AID 2283914). Particulars: actives raise or lower the signal. Put shortly: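 Forskolin 10 uM, 48 h prestim → test cmpd in DMSO (0.1% final), 48 h → medium MTBE extraction → LC-MS/MS quant of 17alpha-OH-progesterone. Bidirectional fit vs DMSO; no MTT-based MTC filtering.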

The nature of assay [8]: CEETOX_H295R_ANDR_noMTC: CeeTox H295R High-throughput Steroidogenesis Assay for Androstenedione (ANDR), maximum tolerated concentration (MTC) filtered results only (AID 2283915). Particulars: actives raise or lower the signal. Summed up:
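H295R cells, passage 10 or below, prestimulated 48 h with 10 uM forskolin, then exposed 48 h to chemical in 0.1% DMSO. Medium androstenedione extracted with MTBE, quantified by HPLC-MS/MS; concentrations not MTC-filtered; bidirectional fit versus DMSO.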

Assay [9] is described as follows: CEETOX_H295R_CORTISOL_noMTC: CeeTox H295R High-throughput Steroidogenesis Assay for Cortisol, maximum tolerated concentration (MTC) filtered results only (AID 2283916). Particulars: actives raise or lower the signal. Put shortly:
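Cortisol secretion measured by LC-MS/MS after 48 h chemical treatment (final 0.1% DMSO) of forskolin-primed (10 uM, 48 h) H295R cells; gain or loss fitted relative to DMSO, without maximum-tolerated-concentration filtering.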

Assay [10] can be described thus: CEETOX_H295R_CORTIC_noMTC: CeeTox H295R High-throughput Steroidogenesis Assay for Corticosterone (CORTIC), maximum tolerated concentration (MTC) filtered results only (AID 2283917). Particulars: actives raise or lower the signal. Summed up:
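Following OECD 456 with minor changes, H295R cultures received 10 uM forskolin for 48 h, then test chemical at 0.1% DMSO for 48 h. Media steroids were extracted and measured by LC-MS/MS.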

Assay [11] can be described thus: CEETOX_H295R_DOC_noMTC: CeeTox H295R High-throughput Steroidogenesis Assay for DOC, maximum tolerated concentration (MTC) filtered results only (AID 2283918). Particulars: actives raise or lower the signal. Summed up:
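11-Deoxycorticosterone secreted by human adrenal H295R cells quantified by HPLC-MS/MS after 48 h chemical exposure (0.1% DMSO), following 48 h 10 uM forskolin prestimulation. Concentrations not filtered by MTT-derived MTC; bidirectional fitting.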

Assay [12] can be described thus: CEETOX_H295R_ESTRADIOL_noMTC: CeeTox H295R High-throughput Steroidogenesis Assay for Estradiol, maximum tolerated concentration (MTC) filtered results only (AID 2283919). Particulars: actives raise or lower the signal. Put shortly:
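H295R human adrenal cells pre-stimulated 48 h with 10 uM forskolin, then exposed 48 h to chemical (0.1% DMSO final). Estradiol in medium measured by HPLC-MS/MS after MTBE extraction and dansyl derivatization; bidirectional fit versus DMSO, concentrations not MTT-filtered.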

Assay [13] is described as follows: CEETOX_H295R_PROG_noMTC: CeeTox H295R High-throughput Steroidogenesis Assay for Progesterone (PROG), maximum tolerated concentration (MTC) filtered results only (AID 2283920). Conditions: actives raise or lower the signal. Summed up: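 H295R cells; forskolin 10 uM x 48 h prestim; test cpd 48 h, 0.1% DMSO final; media progesterone via LC-MS/MS; bidirectional fit vs DMSO; no MTT-based MTC filter applied.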

Assay [14] can be described thus: CEETOX_H295R_ESTRONE_noMTC: CeeTox H295R High-throughput Steroidogenesis Assay for Estrone, maximum tolerated concentration (MTC) filtered results only (AID 2283921). Particulars: actives raise or lower the signal. Summed up:
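H295R cells prestimulated 48 h with 10 uM forskolin, then exposed 48 h to chemical in 0.1% DMSO; medium estrone measured by HPLC-MS/MS after MTBE extraction and dansyl derivatization, fitted bidirectionally versus DMSO without MTT-based MTC filtering.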

The nature of assay [15]: CEETOX_H295R_TESTO_noMTC: CeeTox H295R High-throughput Steroidogenesis Assay for Testosterone (TESTO), maximum tolerated concentration (MTC) filtered results only (AID 2283924). Particulars: actives raise or lower the signal. Put shortly: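 H295R cells prestimulated 48 h with 10 uM forskolin, then exposed 48 h to chemicals in 0.1% DMSO final. Testosterone in medium quantified by MTBE extraction and HPLC-MS/MS; bidirectional fit versus DMSO, concentrations […] filtered by MTT-based maximum tolerated concentration.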

The target of assay [16] is Cellular tumor antigen p53 (Homo sapiens) (UniProt P04637). The assay can be described thus: TOX21_p53_BLA_p4_ratio: Tox21 HCT-116 p53 Agonism Beta-lactamase Assay, Ratio, Phase 4 (AID 2283601; active = hit-call score of the fitted dose curve at least 0.9, where 1 is the maximum). Summed up: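 Signal is the blue/green (460nm/530nm) ratio of cleaved versus uncleaved CCF4-AM substrate, read after 2 h substrate loading. Cells were HCT116 carrying the p53-responsive beta-lactamase reporter, dosed 16 h at 37C, 5% CO2; CellTiter-Glo measured in parallel.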
Chain of Cellular tumor antigen p53 (Homo sapiens) (P04637 whole entry, looked up): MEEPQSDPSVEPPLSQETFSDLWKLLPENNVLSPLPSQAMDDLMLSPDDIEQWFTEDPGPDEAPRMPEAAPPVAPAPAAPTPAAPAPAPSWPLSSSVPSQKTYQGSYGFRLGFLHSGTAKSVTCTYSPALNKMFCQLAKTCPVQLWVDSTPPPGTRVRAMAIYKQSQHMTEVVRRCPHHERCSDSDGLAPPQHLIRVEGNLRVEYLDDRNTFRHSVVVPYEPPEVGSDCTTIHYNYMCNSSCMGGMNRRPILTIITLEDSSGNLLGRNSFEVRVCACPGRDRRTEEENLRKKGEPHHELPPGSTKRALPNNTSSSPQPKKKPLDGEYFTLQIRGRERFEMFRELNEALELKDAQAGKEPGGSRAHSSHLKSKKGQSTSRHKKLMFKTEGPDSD

Chain of Luciferin 4-monooxygenase (Photinus pyralis) (P08659 whole entry, looked up): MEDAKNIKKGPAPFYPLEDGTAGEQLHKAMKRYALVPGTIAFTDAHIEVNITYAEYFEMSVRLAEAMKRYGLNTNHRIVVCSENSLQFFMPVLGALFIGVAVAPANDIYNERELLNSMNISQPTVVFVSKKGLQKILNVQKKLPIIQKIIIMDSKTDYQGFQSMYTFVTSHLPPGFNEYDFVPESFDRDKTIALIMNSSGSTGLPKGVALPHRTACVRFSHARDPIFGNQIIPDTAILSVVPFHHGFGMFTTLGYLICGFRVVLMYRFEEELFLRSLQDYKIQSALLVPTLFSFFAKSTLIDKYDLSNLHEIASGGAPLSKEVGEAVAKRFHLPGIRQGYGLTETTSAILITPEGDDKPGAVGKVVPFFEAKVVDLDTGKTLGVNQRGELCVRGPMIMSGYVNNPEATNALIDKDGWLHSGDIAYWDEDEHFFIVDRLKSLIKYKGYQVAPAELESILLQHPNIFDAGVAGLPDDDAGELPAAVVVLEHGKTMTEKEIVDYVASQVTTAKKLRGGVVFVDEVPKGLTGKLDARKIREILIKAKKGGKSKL

Regarding `S=c1[nH]c2cc(Cl)ccc2s1`, the concentration at half-maximal activity (AC50) in assay [1] was 1540 nM (active). Also, the outcome in assay [2] and in assay [3] was inactive.
For the compound `O=C1CC(c2ccc(O)cc2)Oc2cc(O)cc(O)c21` (centres undefined), the AC50 in assay [1] is 742 nM (active). Besides, the compound was called inactive in [2] and in assay [3].
On to `CS(=O)(=O)OCCOS(C)(=O)=O`, for which the call in assay [4], in assay [5], in [6], in assay [7], in [8] and in assay [9] was inactive. Moreover, the compound was called inactive in assay [10], in [11], in [12], in assay [13], in assay [14] and in [15].
With `CCN(CC)CCOC(=O)C(c1ccccc1)C1CCCCC1` (centres undefined), the result in assay [16] was inactive.

The AC50 is the concentration giving half of the maximal activity seen.
